Screens deposited in PubChem BioAssay by National Center for Advancing Translational Sciences (NCATS).
A selection: hits, their analogues and other compounds. The true share with any hit is near 8.3%.
SW480 rereplic – inducers of DNA re-replication in SW480 colon cancer cells. SW480 DNA re-replication, Hoechst DNA content imaging, 48 h. Potency, µM (top dose mostly 46.1 µM), for the others: top-dose re-replication activation, actives largely listed as activators. 340,000 tested, 1.8% active. AID 624297; also: potency is read from the fitted curve at half-maximal effect; % of control where 0% means no effect; nearly all actives have a fitted effect of over 55% in size
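Image-based DNA-content assay: after two days of treatment, nuclei were labelled with the DNA dye Hoechst and imaged, and hits were compounds raising the count of nuclei showing high fluorescence intensity.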
Giardia kill – kills Giardia lamblia | Giardia lamblia trophozoite viability | activity change, % at 7.66 µM, hits read low | 340,000 tested, 0.15% active | AID 540267; in the data active = activity change below about -80%; inconclusive = between about -30% and that limit;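 also: parasites exposed to compound for two days anaerobically before the ATP read; % is scaled to controls: 0 for no effect and ±100 for the full control effect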
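Compounds were tested on trophozoites seeded at 100 cells/well and held 48 hrs at 37 deg C anaerobically. An ATP-based luminescent kit measured the remaining live cells.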
VP16 counter – Gal4-VP16 reporter inhibition counter-screen. Drosophila S2 Gal4-VP16 UAS-luciferase, luminescence, 20 h. Potency, µM (titrated, usually from 53.6 µM), inactives show top-dose activity, negative = inhibition, hits mostly inhibitors. 310,000 tested, 3.5% active. AID 2546;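 also: Gal4-VP16 expression switched on by copper sulfate through the metallothionein promoter; potency is read from the fitted curve at half-maximal effect; % is scaled to controls: 0 for no effect and ±100 for the full control effect; nearly all actives have a fitted effect of over 50% in size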
RORgamma inh – ROR gamma (mouse) transcription inhibition; Drosophila S2 Gal4-RORgamma UAS-luciferase reporter, 20 h; Potency, µM (series often up to 53.6 µM), inactives show top-dose activity change, negative = inhibition, usual class: inhibitors; 310,000 tested, 5.4% active; AID 2551; also: potency is read from the fitted curve at half-maximal effect; % is scaled to controls: 0 for no effect and ±100 for the full control effect; nearly all actives have a fitted effect of over 60% in size
Target sequence (P51450 whole entry, looked up, the tested form may be a part): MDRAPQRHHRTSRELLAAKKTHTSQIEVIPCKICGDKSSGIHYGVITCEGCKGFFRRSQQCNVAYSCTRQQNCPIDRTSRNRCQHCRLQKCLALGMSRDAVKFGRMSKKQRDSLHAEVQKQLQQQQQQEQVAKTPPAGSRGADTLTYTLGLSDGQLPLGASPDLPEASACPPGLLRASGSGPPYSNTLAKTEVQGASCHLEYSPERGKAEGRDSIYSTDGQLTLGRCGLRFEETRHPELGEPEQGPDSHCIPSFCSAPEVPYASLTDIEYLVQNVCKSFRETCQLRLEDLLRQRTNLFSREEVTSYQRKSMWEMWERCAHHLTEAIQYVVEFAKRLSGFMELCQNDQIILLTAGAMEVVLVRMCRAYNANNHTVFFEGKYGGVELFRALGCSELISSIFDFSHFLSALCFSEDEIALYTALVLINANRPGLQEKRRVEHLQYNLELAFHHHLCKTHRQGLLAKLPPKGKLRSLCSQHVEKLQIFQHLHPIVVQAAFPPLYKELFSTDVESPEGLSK
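Compounds are pin-transferred onto Drosophila Schneider cells expressing a copper-inducible Gal4–ROR gamma transactivation domain fusion. After 1 hr, copper sulfate is added to 700 uM final; luciferase is read 20 hr later.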
MCF10A rerep – inducers of DNA re-replication in MCF 10A breast cells | MCF 10A DNA re-replication, Hoechst nuclear intensity, 48 h | Potency, µM (series often up to 46.1 µM), inactives show top-dose activity, positive = re-replication, actives largely listed as activators | 350,000 tested, 2.9% active | AID 624296; also: potency is read from the fitted curve at half-maximal effect; % of control where 0% means no effect; nearly all actives have a fitted effect of over 50% in size
BCR signal inh – chronic active BCR signaling inhibition; ABC-DLBCL IkBa-CBG/CBR reporter, luminescence ratio, 4 h; Potency, µM (titrated, usually from 46.1 µM), for inactives: at the highest dose activity change, negative = inhibition, most hits filed as inhibitors; 340,000 tested, 0.05% active; AID 493014; active = well fitted inhibition curve with a large enough effect in the signal ratio, with a control signal flat, not every such curve was filed as active; inconclusive = small, poorly fitted or top-dose-only effect, or effect the other way, or a change in a side signal; the % refers to the signal ratio;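 also: potency is read from the fitted curve at half-maximal effect; plate controls were basal doxycycline-induced cells for no effect and cells given 10 µM MG132 for full effect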
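Cell line TMD8 (human ABC DLBCL), stably expressing tet-inducible CBG68-IkBa fusion and CBR; IMDM/0.5% FBS; cpd up to 46 uM; dox induction, 4 h, 37C/5% CO2; dual luminescence; green/red ratio; MG132 control.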
Active calls of the source: *; u = inconclusive; x = no result given; [ ] = another dose, or the depositor's remark. Unless noted, calls follow the shape of the dose curve; as a rule, active = well fitted curve in the direction sought with a large enough effect; inconclusive = small, poorly fitted or top-dose-only effect, or another doubt; inactive = no such curve, though single readings can be large; an effect the other way counts as inactive or inconclusive.

SMILES | SW480 rereplic | Giardia kill | VP16 counter | RORgamma inh | MCF10A rerep | BCR signal inh
O=C(c1ccccc1)c1ccc(Cn2cc(CCCO)nn2)cc1 | -12% | 14 | 13µM* | u | 8% | u
O=C(NNc1ncnc2c1cnn2-c1ccc(F)cc1)c1ccco1 | -19% | 17 | 10µM* | 8.9µM* | 1% | 8%
CC(C)(C)NC(=O)CSc1nc2ccc(NC(=O)CSc3nnnn3Cc3ccccc3)cc2s1 | -3% | -9 | 11µM* | -41% | 15% | -27%
CN(C(=S)NC(=O)c1ccc(F)cc1)C1CCCCC1 | -5% | -19 | 1.1µM* | 0.89µM* | 6% | u
CN1/C(=C/C(=O)c2cccs2)Sc2ccccc21 | x | x | u | u | x | -35%
CCCCC(=O)Nc1cccc(NC(=S)NC(=O)C(C)C)c1 | -13% | -13 | 22% | 0% | 2% | -28%
COc1ccc(C/C(C)=N/NC(=O)c2ccc(Cl)cc2)cc1 | -1% | -15 | u | 11µM* | -2% | u
O=C(N/N=C/c1ccccn1)c1cc(-c2ccc(Br)s2)[nH]n1 | -1% | -2 | -28% | 18µM* | u | 9%
Cc1ccc(Cl)cc1NC(=O)CCNC(=O)N1CC(=O)Nc2ccccc21 | u | -2 | -3% | 11% | 12% | 1%
CCOC(=O)C1=C(O)/C(=C/c2cc(OC)c(O)c(OC)c2)SC1=Nc1ccc(OC)cc1 | u | -14 | u | 18% | 16µM* | u
CCN(C/C=C/C#CC(C)(C)C)Cc1cccc(OCc2cc(-c3ccsc3)cs2)c1 | x | x | 6% | 2% | x | x
C[C@@]12C(=O)Nc3cc(F)ccc3C(=O)N1[C@H]1c3ccccc3OC[C@@H]1[C@@H]2c1ccccc1 | 2% | -12 | x | x | 29% | u
O=[N+]([O-])c1ccc(Cl)cc1C=NNc1ccccn1 | 0% | 9 | x | x | -7% | x
COc1ccccc1/C=N/NC(=O)c1ccccc1NS(=O)(=O)c1ccc(C)cc1 | -38% | -7 | u | 13µM* | 0% | 4%
O=C(N/N=C/c1cccs1)c1cccc2cc[nH]c12 | 0% | -15 | u | 2.8µM* | 20% | u
Cc1ccc(S(=O)(=O)/N=C2\C=C(NS(=O)(=O)c3ccccc3)C(=O)c3ccccc32)cc1 | 99% | -1 | x | x | u | x
Cc1noc(NS(=O)(=O)c2ccc(NC(=O)/C=C/c3ccccc3)cc2)c1C | -11% | 18 | x | x | 8% | u
CCSC1(SCC)N=C(N)C2(C#N)C(c3ccc(OC)c(OC)c3OC)C12C#N (centres undefined) | u | -7 | 2.5µM* | 11µM* | 9.2µM* | u
O=C(Nc1ccc(S(=O)(=O)N2CCOCC2)cc1)c1ccc([N+](=O)[O-])cc1Cl | u | 1 | -5% | 8% | u | -14%
Cn1cc([N+](=O)[O-])c(C(=O)Nc2ccc(-c3nc4ccccc4o3)cc2)n1 | u | 0 | -5% | -13% | 3.7µM* | 3%
CN(C)c1ncc2nc(-c3cccc(C#N)c3)c(=O)n(CCC#N)c2n1 | x | x | 5% | 4% | x | x
O=C(NCc1cccs1)C1CC(c2ccc(F)cc2)=NO1 (centres undefined) | 7% | 16 | 8% | 13% | u | u
Cc1cccc(N2CCN(Cc3cn(C)nc3-c3ccccc3F)CC2)n1 | 3.3µM* | -12 | -6% | -27% | 7.3µM* | u
CC1CCCCC1NC(=O)CSc1ccsc1[N+](=O)[O-] (centres undefined) | 8% | u | -5% | 27% | 28% | 3%
COc1cccc(NC(=S)NCc2ccncc2)c1 | -6% | -10 | -10% | 1% | 2% | -2%
O=C(N/N=C/c1ccc(O)c([N+](=O)[O-])c1)c1ccncc1 | -29% | u | -5% | 12% | 1% | 5%
O=C(O)/C=C/C(=O)c1ccc2c(c1)CCc1ccccc1-2 | 4.1µM* | 12 | x | x | 3.7µM* | u
